# Only some compounds are listed: those with a hit (about 2.3% of all), similar ones and a draw of the others.
# S1P1 agonist = S1P1 (human) receptor agonism; activation, % at 4.5 µM; P21453; AID 1044; S1P1 agonist cell-based reporter assay; 16,000 compounds, 1.5% hits; in the data active means activation above about 80%
# TLR4 MyD88 blk = blocks binding of human TLR4 to MyD88 | Cell-based TLR4-MyD88 binding inhibition assay | inhibition, % at 10 µM | 16,000 compounds, 0.06% hits; in the data active means inhibition above about 45%
# Target sequence (O00206 whole entry, looked up): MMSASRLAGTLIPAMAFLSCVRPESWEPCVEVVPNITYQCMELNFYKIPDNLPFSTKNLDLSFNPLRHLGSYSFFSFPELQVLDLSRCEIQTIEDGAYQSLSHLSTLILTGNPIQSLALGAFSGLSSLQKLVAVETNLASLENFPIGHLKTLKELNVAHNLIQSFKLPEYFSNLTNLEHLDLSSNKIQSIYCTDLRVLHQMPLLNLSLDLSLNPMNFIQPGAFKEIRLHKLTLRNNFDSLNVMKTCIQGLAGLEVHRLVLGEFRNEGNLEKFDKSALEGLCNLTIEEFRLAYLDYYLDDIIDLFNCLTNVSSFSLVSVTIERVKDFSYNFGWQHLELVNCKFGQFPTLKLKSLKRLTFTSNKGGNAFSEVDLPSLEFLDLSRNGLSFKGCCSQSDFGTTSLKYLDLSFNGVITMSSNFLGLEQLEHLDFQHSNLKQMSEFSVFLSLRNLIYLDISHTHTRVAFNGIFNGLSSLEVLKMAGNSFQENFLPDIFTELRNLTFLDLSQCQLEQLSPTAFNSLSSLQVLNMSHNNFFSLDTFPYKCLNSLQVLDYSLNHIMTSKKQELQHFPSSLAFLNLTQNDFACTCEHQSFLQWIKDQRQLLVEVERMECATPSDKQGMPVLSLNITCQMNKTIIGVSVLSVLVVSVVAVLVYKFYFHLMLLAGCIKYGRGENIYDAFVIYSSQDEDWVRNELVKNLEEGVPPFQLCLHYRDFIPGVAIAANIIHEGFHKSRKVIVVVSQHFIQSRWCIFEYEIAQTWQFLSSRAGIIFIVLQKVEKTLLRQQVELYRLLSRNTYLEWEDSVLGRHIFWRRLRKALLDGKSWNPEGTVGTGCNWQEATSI
# rat GALR2 agon = agonists of rat galanin receptor 2 (GALR2); activation, % at 10 µM; cell-based GALR2 agonist screen; 16,000 compounds, 0.5% hits; in the data active means activation above about 15%
# * marks the source's active call; other numbers are inactive results; . = no result given.
SMILES,S1P1 agonist,TLR4 MyD88 blk,rat GALR2 agon
O=S(=O)(NCc1csc2ccc(Cl)cc12)c1ccc(C(F)(F)F)cc1,-4.9,5.3,9.3
COc1ccc(CCNC(=O)c2ccccc2)cc1OC,-7.3,-0.9,-5.7
CCN(CC)c1ccc(/C=C2\OC(=O)c3cc([N+](=O)[O-])ccc32)cc1,7.8,6.8,-2.5
CSc1nc(/C=N/c2nc(C)cc(C)n2)c(O)n1Cc1cccc(Cl)c1,102.7*,2.0,-3.6
N/C(=N\OC(=O)c1cccc(C(F)(F)F)c1)C1CSCCS1 (centres undefined),-0.8,-0.5,-3.5
O=C(Nc1ccc(Oc2ncnc3cc(Cl)ccc23)nc1)c1ccc(-c2ccccn2)s1,-8.2,-10.1,-5.2
Cn1nc(-c2ccccc2)c(O)c(N=Nc2ccccc2)c1=O,3.8,-25.7,-5.5
FC(F)(F)c1ccc(-n2ccnc2)nc1,-4.3,4.6,-2.6
O=C1C=CC(=O)N1c1ccc2c(c1)OCCO2,6.8,-9.1,-9.3
CN(C)/C=C/C=c1/c(=O)c2cccc3cccc1c32,102.0*,6.3,-13.6
CN(C)c1ccc(/C=C/c2cc[n+](Cc3ccc(F)cc3)cc2)cc1,28.2,50.7*,-4.3
OC(CNCc1csc2ccccc12)c1ccccc1 (centres undefined),-6.6,1.8,-4.8
Cc1cc2n[nH]nc2cc1Cl,-4.9,-10.6,-5.4
CN(C)c1ccc(/C=C/c2ccccc2)cc1,5.6,-14.6,4.1
COC(=O)C1=C(Nc2ccccc2NC(=O)c2c(Cl)cccc2Cl)CSC1,-8.9,-17.2,-8.7
CC(=O)C1=NN(c2ccccc2)/C(=C2\C(=O)N(c3ccccc3)N=C2C)S1,-14.8,1.2,-1.6
CC(C)N1CCS(=O)(=O)CC1,-16.1,4.2,-5.5
Cc1nc2c(cnn2-c2ccccc2)c(=O)n1/N=C/c1ccc(Cl)cc1,-7.2,0.1,8.9
O=S(=O)(NCCSCc1csc2ccc(Cl)cc12)c1ccc(Cl)cc1,90.0*,16.0,-5.3
O=C(OC1CCSC1)c1cc(C(F)(F)F)cc(C(F)(F)F)c1 (centres undefined),120.1*,12.4,-8.8
N#Cc1c(NCc2cccs2)ccc([N+](=O)[O-])c1NCc1cccs1,18.5,9.3,-10.6
CCOC(=O)c1sc(N2CCCCC2)c2c1CC(C)(C)CC2=O,-20.8,2.5,0.9
S=C(SCc1ncon1)N1CCOCC1,6.3,7.7,-7.5
CC(CC(=O)Oc1ccc(C(F)(F)F)cc1)S(=O)(=O)c1ccc(Cl)cc1 (centres undefined),7.9,-2.8,-3.6
O=S(=O)(c1ccc2c(c1)CCO2)N1CCN(C2c3ccccc3-c3ccccc32)CC1,3.0,-3.7,-5.7
SMILES,S1P1 agonist,TLR4 MyD88 blk,rat GALR2 agon
O=C(Nc1ccc(F)c(Cl)c1)c1cc(Br)ccc1O,109.4*,-15.3,-12.2
O=[N+]([O-])c1ccc(-c2ccc(/C=N/Nc3ccccc3)o2)cc1,82.1*,41.1,-18.5
CN(C)Nc1ccc([N+](=O)[O-])c(NN(C)C)c1C#N,81.4*,7.6,-4.9
O=[N+]([O-])c1ccc(-c2ccc(-c3ccc([N+](=O)[O-])cc3)o2)cc1,65.8,7.9,-14.4
Cc1[nH]n(C)c(=O)c1N=Nc1ccc(C(C)C)cc1,101.7*,2.1,-7.1
O=S(=O)(O)c1ccc2[nH]c(=S)[nH]c2c1,0.5,-0.1,60.3*
Cc1cc(NC(=O)NCc2ccc3c(c2)OCO3)c(C(F)(F)F)o1,-4.2,-15.6,-3.0
COC(=O)c1cccc(NC(=S)NCc2ccccc2)c1,27.9,-0.7,-4.4
O=S(=O)(Nc1ccccc1SCc1cccc(Cl)c1F)c1cc(Cl)sc1Cl,-6.3,0.3,-6.6
CC(C)(C)C(=O)NNC(=O)CSc1nc2cc(Cl)ccc2s1,-6.0,6.7,-7.8
Cc1cc(C)c(C#N)c(OC(=O)c2c(F)cccc2F)n1,-0.4,1.2,-0.7
Cc1onc(-c2c(Cl)cccc2Cl)c1C(=O)OCCOc1ccc([N+](=O)[O-])cc1[N+](=O)[O-],28.1,-4.8,-10.3
CSC1=CC(=O)CC(C)(C)S1,-8.8,-9.9,-5.5
CSc1sc(C(=O)O)cc1S(=O)(=O)C(C)C,2.5,7.3,-3.1
N#CNC=Nc1cc(Cl)cc(Cl)c1,-2.4,-1.7,-8.0
COc1cc(C(=O)NC2CC(C)CC(C)(C)C2)cc(OC)c1OC (centres undefined),108.8*,4.5,-2.3
COc1ccc(Oc2ccc([N+](=O)[O-])cc2)cc1,2.8,1.1,-7.0
COc1ccc(CCNC(C#N)c2ccco2)cc1OC (centres undefined),105.0*,3.9,-12.0
Cc1ccc(SC(=O)N/C=C/c2ccsc2)cc1,2.3,-0.8,-7.6
O=C(Cc1nn[nH]n1)Nc1ccc(F)c(Cl)c1,-5.1,2.9,-5.8
CCC/C(O)=C(\C=N\c1ccc(C(=O)OC)o1)C(=O)OCC,82.7*,1.3,-2.6
O=[N+]([O-])c1cc(C2SCCS2)ccc1SC1CCCCC1,85.9*,-3.7,-8.5
NC(=S)c1csc([N+](=O)[O-])c1,17.1,16.7,-4.2
Cc1cc(NS(=O)(=O)c2ccc(C(F)(F)F)cc2Cl)no1,-15.2,0.7,-1.1
O=[N+]([O-])c1ccc(SC2=NCCS2)nc1,29.5,-0.6,1.8
SMILES,S1P1 agonist,TLR4 MyD88 blk,rat GALR2 agon
Cc1c(CN2CCC(N3CCCCC3)CC2)sc2ccccc12,4.9,-13.7,-7.6
O=C(Oc1cccc2c1C(=O)C=CC2=O)c1ccccc1,102.0*,-4.1,-3.4
O=C(CSCC(=O)Nc1ccccc1)N/N=C/c1cccs1,-12.7,4.7,-3.5
Cn1c(-c2ncc(C(F)(F)F)cc2Cl)n[nH]c1=S,92.9*,-4.7,-7.1
COc1ccc(OC)c(NC(=O)C(=O)NC2CC(C)CC(C)(C)C2)c1 (centres undefined),18.8,-0.5,-8.6
O=[N+]([O-])c1cnc(Sc2ccc(C(F)(F)F)cn2)s1,-23.8,-0.1,-5.5
S=C(NCC1CCCO1)N/N=C/c1ccc(Cl)cc1 (centres undefined),-16.0,-4.1,-9.7
Cc1cc(Cl)ccc1NC(=S)N/N=C/c1ccc(N(C)C)cc1,-29.2,-24.1,10.2
O=C(Nc1ccc(Cl)cc1)c1csc([N+](=O)[O-])c1,12.2,0.0,-5.7
Cc1ccc(OCC(=O)O)cc1,-27.7,0.0,0.5
Cc1cccc(Cl)c1NC(=S)NCC1CCCO1 (centres undefined),-5.5,1.2,-3.7
CSc1nnc(-c2sc3nc(C)cc(C)c3c2N)n1Cc1ccccc1,5.4,-5.0,29.3*
COC(=O)c1ccc(/N=C/N(C)C)o1,-0.2,5.5,-1.0
CSc1sc(C(=O)NCC2CC2)cc1S(=O)(=O)C(C)C,-2.8,-0.9,17.1*
CCOC(=O)c1sc(N/N=C/c2cccs2)c2c1CC(C)(C)CC2=O,3.1,1.4,19.3*
O=[N+]([O-])c1cc(C2SCCS2)ccc1Sc1ccc(Cl)cc1,20.5,6.3,1.7
O=C1NC(=S)S/C1=C\c1cc([N+](=O)[O-])ccc1Sc1ccc(C(F)(F)F)cn1,108.1*,0.3,-3.4
FC(F)(F)c1cc(-c2ccc(-c3ccn[nH]3)o2)cc(C(F)(F)F)c1,101.8*,1.5,0.6
Brc1ccc(-n2cccc2)nc1,85.5*,2.3,-9.4
CSc1cccc(NC(=S)NCCNc2c([N+](=O)[O-])cc(C(F)(F)F)cc2[N+](=O)[O-])c1,3.8,-1.6,-12.3
CC(=O)Nc1ccccc1OCC(O)CS(=O)(=O)Cc1ccc(Cl)cc1 (centres undefined),-13.2,3.5,-6.7
O=S(=O)(c1cc(Br)c(Cl)s1)N1C=CC(C(F)(F)F)=NCC1,-1.8,-4.3,-8.7

# Source: PubChem
